Compound activity (PubChem)
Pf apPOL block: Pf-apPOL inhibitors, biochemical, fluorescence; 0.25% of 210,000 active; Plasmodium falciparum apicoplast DNA polymerase (apPOL); Recombinant Pf-apPOL, molecular beacon fluorescence, 1.5 h; inhibition, % at 10 µM
mHTT-CaM PPI inh: mutant huntingtin-calmodulin interaction inhibitors – biochemical, AlphaScreen, primary screen. P42858. AlphaScreen His-mHTT/GST-CaM binding, luminescence. inhibition, % at 15 µM. 3.6% of 190,000 active. AID 1671202, 2021
A number is an active result; . = inactive; / = not tested or not shown. The entries come from a sample that favours hits as a whole. No stated cut-off is given here; in the data, active means inhibition above about 50%; inactive means the rest.

SMILES	Pf apPOL block	mHTT-CaM PPI inh
Nc1nc(CSc2ncccn2)nc(Nc2ccccc2)n1	.	.
COc1cc(NC(=O)C2CCN(c3nccc4sc(C)cc34)CC2)cc(OC)c1OC	.	52
c1ccc2c(CCc3ccncc3)c[nH]c2c1	.	.
O=C(COc1ccccc1Br)Nc1ccc(Cl)c(C(F)(F)F)c1	71	.
CCCNC(=O)N1CCC2(CC1)c1cccn1-c1ccc(C)cc1N2CC	.	100.3
Cc1cccc(NC(=O)C2C3C=CC(C4CC34)C2C(=O)O)c1C (stereo not given)	.	.
Nc1c2c(-c3ccccc3F)nc(N3CCCC3)nc2nn1-c1ccccc1	.	.
CC(=O)CC12CC3CC(CC(Br)(C3)C1)C2	/	.
O=[N+]([O-])c1ccc(NCCNS(=O)(=O)Cc2ccccc2)cc1	.	.
COc1ccccc1CN1Cc2cccc3c2[C@@H](CC1=O)[C@H](O)[C@H](O)C3	.	.
COc1ccc(NC(=O)N2CCN(c3ccc(-n4nc(C)cc4C)nn3)CC2)cc1	.	.
CCOc1ccc(Nc2nc(-c3c(C)nc4cc(C)ccn34)cs2)cc1	.	67
CCOc1ccc(CNC(=O)CCc2cccc3[nH]ccc23)cc1	.	.
O=[N+]([O-])c1nc(Br)n(Cc2ccccc2F)n1	.	.
COc1ccc(CCc2nc(-c3ccc(=O)[nH]c3)no2)cc1	.	.
Cn1c(Br)nc2c1c(=O)n(Cc1ccccc1F)c(=O)n2C	.	.
Cc1cc(C)cc(N2C=C(C(=O)N3CCCC3)S(=O)(=O)c3ccccc32)c1	.	.
O=C(NCCCNc1ccc([N+](=O)[O-])cc1)c1ccc(F)cc1	.	.
CCC(=O)N1CCc2c(c(C(=O)NCc3ccc4c(c3)OCO4)nn2C)C1	.	.
COc1ccc(C2CC(c3ccc(F)cc3)=NN2C(=O)CN2CCCCC2C)cc1 (stereo not given)	.	.
CC(C)c1ccc(OCC(O)CN2CCN(c3ccc(F)cc3)CC2)cc1 (stereo not given)	.	.
CCOc1ccc(CC(=O)Nc2nc(-c3cccc([N+](=O)[O-])c3)cs2)cc1	.	.
Fc1ccc(-c2cc3n(c2)CCn2cccc2-3)c(F)c1	.	100
O=C1NC(=O)N(c2ccc(Cl)cc2)C(=O)/C1=C/c1ccc(I)o1	.	.
O=C(Nc1c2c(nn1-c1ccc([N+](=O)[O-])cc1)CSC2)c1cccc(C(F)(F)F)c1	.	57
SMILES	Pf apPOL block	mHTT-CaM PPI inh
c1cc2c3c(cccc3c1)NC1(CCCCCC1)N2	/	53
O=C(c1cc(F)cc(F)c1)N1CCC(n2c(-c3ccco3)nc3cccnc32)C1 (stereo not given)	.	.
O=C(COc1ccccc1N1C(=O)C2CCCCC2C1=O)c1ccc(F)cc1 (stereo not given)	.	.
COc1cccc(C2=NN3C(C2)c2cccc(OC)c2OC32CCCCC2)c1 (stereo not given)	.	52.0
CC(/C=C/c1ccc(F)cc1)=C\C(=O)O	.	.
COc1ccc(NC(=O)c2ncn[nH]2)c([N+](=O)[O-])c1	.	100
O=C(Nc1ccc(F)cc1)c1cnc(-c2ccc(F)cc2)nc1-c1ccncc1	88.1	.
CC(=O)Nc1ccc2c(c1)ncn2-c1ccccc1	.	.
COc1ccc(-c2ccc(/C=C/c3cc(C(F)(F)F)[nH]c(=O)n3)o2)cc1Cl	.	99
O=C(CCn1c(=O)sc2ccccc21)Nc1ccc(Br)cc1	.	.
O=C(NC(Nc1ccc([N+](=O)[O-])cc1)C(Cl)(Cl)Cl)c1ccco1 (stereo not given)	.	.
CNc1ncnc2c1C(c1ccc([N+](=O)[O-])cc1)c1c(NC)ncnc1O2	.	52.0
COc1ccc(C2=NC3(CCCCC3)N(CC(=O)Nc3ccc(F)c(F)c3)C2=O)cc1	.	98
Cc1ccc(OCc2nc(-c3ccc(N4CCSCC4)nc3)no2)cc1	.	.
O=c1c(C=NCCN2CCOCC2)c(C(F)(F)F)[nH]n1-c1nc2ccccc2s1	.	.
Cc1ccc(-c2cc(C(=O)Nc3ccncc3)c3ccccc3n2)o1	.	74.0
Nc1cc(S(=O)(=O)O)c(N)c2c1C(=O)c1ccccc1C2=O	.	/
O=C(NCc1cccs1)NCC(O)c1cccs1 (stereo not given)	.	.
O=C1NC(=O)C2C1C1C=Cc3ccccc3N1C2C(=O)c1ccc(F)cc1 (stereo not given)	/	52
CC1CCN(CC2CCN(S(=O)(=O)c3ccc4ccccc4c3)CC2)CC1	.	.
CC(C)NC(=O)C(C)C1CCN(S(=O)(=O)c2ccc(Br)s2)CC1 (stereo not given)	.	.
